Hits are enriched below; roughly 19% of the tested compounds scored in any of these assays.
Cycloheximide cs: counter-screen for Shiga toxin inhibitors: cycloheximide protein synthesis inhibition. cell reporter, cycloheximide protein synthesis inhibition counterscreen. max response, %. 300,000 compounds, 12% hits; in the data active means max response mostly above about 13%, no sharp cut-off; inactive means mostly below about 14%; further: read at 38.3 µM for the half of the compounds with a filed dose; 0% is about no effect
SARS PLP yeast: blocks SARS-CoV papain-like protease in a yeast assay; S. cerevisiae expressing SARS-CoV PLpro, growth rescue; 330,000 compounds, 0.19% hits; Potency, µM (doses to about 32.9 µM), for inactives: at the top dose activity, positive = growth rescue, hits mostly activators; calls by dose curve; further: potency means the concentration at half of the fitted maximal effect; 0% is about no effect; nearly all actives have a fitted effect of over 55% in size
Pf growth 48h: inhibits P. falciparum growth in the first generation, 48 h | P. falciparum luciferase growth in erythrocytes, 48 h | Potency, µM (series often up to 28.7 µM), for the others: at the top dose activity change, negative = inhibition, hits mostly inhibitors | 310,000 compounds, 5.9% hits; further: potency means the concentration at half of the fitted maximal effect; on the % scale 0 is the no-effect control and ±100 the full control effect
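Luciferase-expressing P. falciparum in infected erythrocytes (2% hematocrit, 0.1% parasitemia final) in RPMI 1640/0.5% Albumax were exposed to compound for 48 hours at 37 C, 5% CO2; growth read as luminescence.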
Shiga inhibitor: Shiga toxin inhibition; Vero cells, Shiga toxin protein synthesis inhibition reporter; inhibition, % at 38.7 µM; 290,000 compounds, 9.2% hits; AID 2315; in the data active means inhibition mostly above about 28%, no sharp cut-off; inactive means mostly below about 43%; further: 0% is about no effect
AMA1 RON2 block: inhibitors of Plasmodium falciparum AMA1-RON2 interaction | AlphaScreen AMA1-biotinylated RON2 peptide binding | Potency, µM (highest dose often 58.2 µM), inactives show top-dose activity change, negative = inhibition, usual class: inhibitors | 360,000 compounds, 0.2% hits;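 further: potency means the concentration at half of the fitted maximal effect; 0% = vehicle wells and -100% = peptide control; nearly all actives have a fitted effect of over 45% in size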
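AMA1 (3D7) with his tag at 25 nM final met compounds first, then biotinylated RON2 peptide at 25 nM; detection used donor plus acceptor beads, 10 µg/mL apiece, read by AlphaScreen after 30 min at room temperature.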
Pf growth 96h: P. falciparum growth inhibition at 96 hours | P. falciparum luciferase reporter growth, 96 h | 320,000 compounds, 6.9% hits | Potency, µM (series often up to 28.7 µM), inactives show top-dose activity change, negative = inhibition, most hits filed as inhibitors; further: potency means the concentration at half of the fitted maximal effect; on the % scale 0 is the no-effect control and ±100 the full control effect
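Luminescence readout: decreased luciferase signal marks inhibited growth of reporter-expressing P. falciparum in infected red cells (2% hematocrit, 0.05% parasitemia final), exposed to compound two generations (96 h, 37 C, 5% CO2).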
* marks the source's active call; other numbers are inactive results; i = inactive; ? = inconclusive; . = no result given; [ ] = dose if it differs, or a comment. Unless noted, the call rests on the fitted dose curve; in most records, active means well fitted curve in the direction sought with a large enough effect; inconclusive means small, poorly fitted or top-dose-only effect, or another doubt; inactive means no such curve, though single readings can be large; an effect the other way counts as inactive or inconclusive.

SMILES	Cycloheximide cs	SARS PLP yeast	Pf growth 48h	Shiga inhibitor	AMA1 RON2 block	Pf growth 96h
CCN(CCNCC(O)COCc1ccc(Cl)cc1)c1cccc(C)c1 (stereo not drawn)	-3.4	-7.5%	8.28µM*	-6.6	?	?
COc1cc2c(cc1OC)C1=C(C#N)CCC(=NC(=O)c3ccc(Cl)cc3)N1CC2	-2.0	7.3%	-1.9%	-13.2	9.4%	?
Cc1cc(C(=O)CSc2nnnn2C)c(C)n1CCc1ccc(F)cc1	-2.1	1.0%	6.1%	17.3	-6.8%	14.6%
COC(=O)c1nc(-c2ccccc2)nc(-c2ccccc2)c1C(=O)OC	.	.	.	.	1.8%	.
N=C1/C(=C\c2ccc(OCc3ccccc3)cc2)C(=O)N=C2SC(N3CCCC3)=NN12	27.1*	2.1%	3.1%	45.3*	.	-27.3%
Cn1nc(C(=O)NNC(=O)c2cccc(Cl)c2)ccc1=O	.	0.1%	.	.	9.8%	.
COc1cc(OC)c(-c2c3cc(O)c(=O)cc-3oc3cc(O)c(O)cc23)cc1OC	-4.1	3.16µM*	2.33µM*	-13.0	7.94µM*	3.7µM*
CC(C)c1ccccc1NC(=O)Nc1ccc(F)cc1F	9.9*	-1.4%	-22.7%	22.8	?	3.0%
Cc1c(C(=O)OCC(=O)c2ccc3c(c2)OCCO3)oc2ccccc12	36.3*	-4.3%	12.4%	58.7*	1.3%	?
COC(=O)c1sc2ncn(CC(=O)N(C)C3CCCCC3)c(=O)c2c1C	-3.8	3.2%	-0.2%	-12.2	2.4%	3.5%
Cc1ccc(S(=O)(=O)N2CCN(C(=O)c3ccc(-n4cncn4)c([N+](=O)[O-])c3)CC2)c(C)c1	.	.	.	.	22.2%	.
Cc1ccc2ccccc2c1NC(=O)Cn1nnc(-c2cccnc2)n1	-4.2	0.8%	24.6%	-1.3	?	0.657µM*
Nc1ccc2nc3c(c(Cl)c2c1)CCCC3	29.4*	7.9%	23.1%	27.8	4.3%	12.1%
CCCC[C@H](NC(=O)[C@H](CO)NC(=O)[C@H](Cc1ccc(O)cc1)NC(=O)[C@H](CO)NC(C)=O)C(=O)N[C@@H](CCC(=O)O)C(=O)N[C@@H](Cc1cnc[nH]1)C(=O)N[C@H](Cc1ccccc1)C(=O)N[C@@H](CCCNC(=N)N)C(=O)N[C@@H](Cc1c[nH]c2ccccc12)C(=O)NCC(=O)N[C@@H](CCCCN)C(=O)N1CCC[C@H]1C(=O)N[C@H](C(N)=O)C(C)C	-6.9	.	.	-8.8	.	.
CN(C)c1ccc(C(=O)N2CCNC(=O)C2CC(=O)Nc2ccc(F)cc2)cc1 (stereo not drawn)	-0.6	?	19.1%	-6.4	0.0%	10.8%
CCOC(=O)c1c(C)[nH]c(C(=O)COC(=O)CNC(=O)C2CCCCC2)c1C	34.4*	-4.2%	53.4%	145.9*	-6.8%	46.3%
CSCC[C@H](NC(=O)OC(C)(C)C)c1nnc(SCc2ccccc2)o1	-0.7	-4.2%	6.57µM*	22.7	-0.6%	-13.3%
COc1ccc(C(C)NCCC(c2ccc(OC(C)C)cc2)c2ccccc2OC)cc1 (stereo not drawn)	-9.5	-1.5%	?	-17.3	-7.9%	?
Cc1ccc(S(=O)(=O)NC(=O)C2(C)CCN2C(=O)C2CC2)cc1 (stereo not drawn)	.	.	.	.	2.4%	.
Clc1ccc(COC(Cn2ccnc2)c2ccc(Cl)cc2Cl)cc1 (stereo not drawn)	-3.4	-56.6%	2.08µM*	-12.0	-0.7%	1.85µM*
CSc1cccc(NC(=O)C2CCCN(S(=O)(=O)c3cccs3)C2)c1 (stereo not drawn)	1.5	-1.9%	?	9.3	-25.0%	20.5%
Cc1ccc(NC(=S)NNC(=S)Nc2ccc(C)cc2)cc1	.	.	.	.	9.3%	.
C=CCSc1nnc(-c2ccc([N+](=O)[O-])cc2)o1	19.2*	-1.9%	60.5%	80.0	-9.3%	65.3%[1.15 µM]
CC(C)NC(=O)N[C@H]1CC[C@H](CC(=O)NCc2ccc(Oc3ccccc3)cc2)O[C@@H]1CO	.	.	.	.	11.1%	.
CC(C)OC(C)C	-6.3	.	.	-10.6	.	.
SMILES	Cycloheximide cs	SARS PLP yeast	Pf growth 48h	Shiga inhibitor	AMA1 RON2 block	Pf growth 96h
O=C(CN(CCc1ccccc1)C(=O)CNS(=O)(=O)c1ccc(F)cc1)NCC1CCCO1 (stereo not drawn)	2.8	4.8%	-11.4%	20.3	-0.5%	?
CCOC(=O)c1ccccc1N/C=C/C(=O)c1ccccc1	.	.	.	.	17.6%	.
Cc1cc(C(=O)Nc2ccc(Cl)cc2)c2ccccc2n1	-1.1	-2.2%	6.7%	0.5	-1.8%	-17.5%
CCOc1ccc2nc(Cl)c(C3CC(c4ccco4)=NN3S(C)(=O)=O)cc2c1 (stereo not drawn)	-1.6	-0.4%	?	-12.8	-6.3%	?
CN1C(=O)/C(=C/C=C/c2ccco2)C(=O)NC1=S	-0.8	1.3%	1.1%	-14.8	?	31.7%
CCCCc1nc(NCCNC(=O)c2ccccc2)c(C#N)c2c1CSC(C)(C)C2	-6.1	-20.4%	.	-8.9	-4.1%	2.33µM*
Cc1ccc(NC(=O)CCN2CCN(C/C=C/c3ccccc3)CC2)cc1	2.0	-10.6%	?	-10.3	5.2%	.
CC(C)n1ncc2c(C(=O)N3CCN(Cc4ccc(Br)s4)CC3)cc(C3CC3)nc21	.	3.5%[6.58 µM]	4.15µM*	.	14.1%	11.7µM*
O=C(CN(Cc1ccc(Cl)cc1)C(=O)CNS(=O)(=O)c1ccc(F)cc1)NCC1CCCO1 (stereo not drawn)	-6.7	-0.5%	16.2%	-4.8	-3.2%	?
Cc1cccc2nc(COc3ccc(-c4ccccc4)cc3)cn12	43.2*	-1.9%	38.4%	84.6*	.	31.6%
C=CCn1c(=O)c2c(nc3n2CC(C)CN3CCc2ccccc2)n(C)c1=O (stereo not drawn)	0.8	3.0%	-9.2%	-9.5	-2.3%	?
COc1ccc(C2c3c(ncn(CCN4CCOCC4)c3=N)Oc3ccc4ccccc4c32)cc1 (stereo not drawn)	-7.6	1.4%	9.28µM*	-20.7	-17.3%	.
CCOC(=O)Cn1c(=O)n(Cc2ccco2)c(=O)c2ccc(C(=O)NC3CCCC3)cc21	-5.2	-2.7%	.	-17.6	6.2%	-19.9%
CN1\C(=C/C=C/C=C/C=[N+](C)C)C(C)(C)c2ccccc21	8.2	-9.0%	?	-7.5	22.4µM*	?
CCOC(=O)C(C)Sc1nc(-c2ccco2)cc(C(F)(F)F)c1C#N (stereo not drawn)	2.5	-3.2%	?	-7.4	26.0%	?
CCc1cc(CNC(=O)CCc2nnc(CCCc3ccccc3)o2)on1	57.9*	-1.2%	-9.6%	78.6*	-2.5%	?
Cc1cc(F)ccc1NCC(=O)Nc1ccccc1Br	25.9*	-40.6%	?	116.2*	-7.3%	?
CC(C)COc1ccc(C(=O)OCCN2CCCCC2)cc1	10.3	-1.9%	7.6%	37.1*	5.1%	32.3%
CCOc1ccc2cc(C3CC(c4ccco4)=NN3S(=O)(=O)c3ccccc3)c(Cl)nc2c1 (stereo not drawn)	18.6*	16.6%	14.7µM*	67.6*	-10.0%	13.1µM*

Bioassay records from PubChem.
